RAD54 inh: RAD54 (human) branch migration inhibition. Q92698. RAD54 Holliday junction branch migration, FAM/BHQ fluorescence. inhibition, % at 10.4 µM. 0.14% of 360,000 active;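 active = mean normalized replicate activity at least 40 and at least half of replicates scoring 40 or more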;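 also: inhibitors cause a drop in the FAM fluorescence signal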
Myeloid diff MLP: compounds promoting myeloid differentiation; calls only at 10 µM; 1% of 360,000 active; ER-HoxA9 myeloid progenitors, lysozyme-GFP differentiation, flow cytometry; AID 624256;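 active = normalized GFP-positive differentiation at or above the plate's own cutoff, the solvent-only control mean plus 3 SD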;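 also: cells exposed to compound for four days before flow analysis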
N-glyco inh: blocks N-linked glycosylation in D54 reporter cells. D54 ERlucT glycosylation luciferase reporter, 24 h; percent of 100 nM tunicamycin response. reporter increase, % at 12.5 µM. 0.23% of 360,000 active. AID 588692;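 active = mean luciferase reporter signal, scaled so untreated is 0 and the glycosylation-blocking control 100, at or above a set limit in every replicate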;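 also: luciferase carries N-glycosylation sites so blocking glycosylation raises the light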
Vif imaging: blocks HIV Vif function; HEK293T cells, Vif self-association by quenched fluorescence, imaging, 24 h; inhibition, % at 7.49 µM; 0.35% of 340,000 active; AID 602346; in the data active = inhibition above about 50%, passing the limit was not always enough
ABCB6 inh MLPCN: human ABCB6 transporter inhibition. K562-ABCB6 porphyrin accumulation, flow cytometry, 1 h; stronger effect = lower value. fluorescence ratio to DMSO, % at 10 µM. Q9NP58. 0.19% of 360,000 active. AID 602162;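 active = fluorescence ratio to DMSO below 75%, the collection mean minus 3 SD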;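 also: signal is porphyrin accumulated inside mitochondria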
Target sequence (Q9NP58 whole entry, looked up): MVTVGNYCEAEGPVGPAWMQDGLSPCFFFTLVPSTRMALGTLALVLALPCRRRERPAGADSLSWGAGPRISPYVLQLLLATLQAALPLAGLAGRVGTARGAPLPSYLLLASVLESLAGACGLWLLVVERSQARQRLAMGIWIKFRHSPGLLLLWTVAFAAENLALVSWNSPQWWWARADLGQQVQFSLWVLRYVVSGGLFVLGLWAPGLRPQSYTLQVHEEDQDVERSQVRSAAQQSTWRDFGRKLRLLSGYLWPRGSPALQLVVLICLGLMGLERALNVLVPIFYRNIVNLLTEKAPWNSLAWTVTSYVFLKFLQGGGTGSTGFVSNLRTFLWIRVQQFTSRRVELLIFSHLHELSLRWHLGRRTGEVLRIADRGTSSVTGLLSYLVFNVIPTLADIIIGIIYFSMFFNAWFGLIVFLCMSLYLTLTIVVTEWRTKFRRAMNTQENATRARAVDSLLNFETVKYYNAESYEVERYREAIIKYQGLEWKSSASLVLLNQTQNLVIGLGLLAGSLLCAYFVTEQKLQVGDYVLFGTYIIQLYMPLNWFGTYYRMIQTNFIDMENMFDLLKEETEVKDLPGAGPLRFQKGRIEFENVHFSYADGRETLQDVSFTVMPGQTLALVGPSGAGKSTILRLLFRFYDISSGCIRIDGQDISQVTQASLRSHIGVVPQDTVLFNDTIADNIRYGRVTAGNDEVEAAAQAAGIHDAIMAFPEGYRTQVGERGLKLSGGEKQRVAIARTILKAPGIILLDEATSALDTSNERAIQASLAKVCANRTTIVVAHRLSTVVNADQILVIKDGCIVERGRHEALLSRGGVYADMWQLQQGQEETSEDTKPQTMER
Myeloid diff CP1: compounds promoting myeloid differentiation. 2% of 2,300 active. shares compounds with Myeloid diff MLP. calls only. ER-HoxA9 myeloid progenitors, GFP/Mac1 double-positive flow;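 active = share of green or green-and-red cells above 9 and 9% in run 1 or 4 and 3% in run 2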
GFP autofluor: flagged as fluorescent in myeloid differentiation counter-screen; shares compounds with Myeloid diff MLP; ER-HoxA9 myeloid progenitors, no estrogen, GFP autofluorescence flow cytometry; vehicle wells 0%, positive control 100%; fluorescence response, % (test concentration not listed); 7.4% of 2,300 active; AID 651707;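 active = over 5% cells positive for green fluorescent reporter, or over 2% positive for both it and APC stain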
Of the large screens only hits and unclear results are named; the others gave an inactive call (follow-up assays come after a bar, where shown). Shown are actives, neighbours in structure and some others; about 1.6% of the full set was active somewhere.

O=C1NC2(CCCCCC2)C(=O)N1Cc1ccccc1	none (no result: Vif imaging)
CCCc1nnc(NC(=O)c2cc3ccccc3oc2=O)s1	none
Cc1ccc(NS(=O)(=O)c2ccc3c(c2)n(C)c(=O)n3C)cc1C	none
Cc1c(C(=O)C(C)C)n(C)c2ccccc12	Vif imaging 59 | Myeloid diff CP1 inactive | GFP autofluor inactive
CCOC(=O)c1[nH]c2ccc(Br)cc2c1NC(=O)CCN1CCCC(C)(C)C1	Myeloid diff MLP active (no result: RAD54 inh) | Myeloid diff CP1 inactive | GFP autofluor inactive
CN(CC(=O)Nc1cc([N+](=O)[O-])ccc1Cl)Cc1ccc(Br)cc1	none | Myeloid diff CP1 inactive | GFP autofluor inactive
O=C(Nc1cccc(Cl)c1)N[C@H]1CC[C@H](CCNC(=O)C2CCCCC2)O[C@H]1CO	none (no result: Myeloid diff MLP, N-glyco inh, Vif imaging, ABCB6 inh MLPCN)
O=C(COC(=O)COc1cccc2ccccc12)NCC(F)(F)F	none (no result: RAD54 inh) | Myeloid diff CP1 inactive | GFP autofluor inactive
COc1ccc(C2C(C(=O)Nc3cccnc3)=C(C)Nc3nc(-c4cccs4)nn32)cc1 (stereo unspecified)	none | Myeloid diff CP1 inactive | GFP autofluor inactive
CO[C@H]1CN(C)C(=O)c2cc(NC(=O)C3CCC3)ccc2OC[C@@H](C)N(C(=O)NC(C)C)C[C@H]1C	none (no result: Myeloid diff MLP, N-glyco inh, Vif imaging, ABCB6 inh MLPCN)
O=C(Nc1ccccc1)/C(=C/c1cccc(Br)c1)NC(=O)c1ccco1	Myeloid diff MLP active (no result: RAD54 inh) | Myeloid diff CP1 inactive | GFP autofluor inactive
CCOC(=O)Cn1nnc(-c2cccc(OC)c2)n1	none | Myeloid diff CP1 inactive | GFP autofluor inactive
CC1CCCCN1c1cc(C#N)c(C#N)cc1[N+](=O)[O-] (stereo unspecified)	none
CC(=O)c1ccc(Nc2cc(C)nc3c(C)cccc23)cc1	none
O=c1c(=Nc2ccccc2O)c(=O)c2ccccc12	Myeloid diff MLP active (no result: RAD54 inh) | Myeloid diff CP1 inactive | GFP autofluor inactive
C[C@H](CO)N1C[C@H](C)[C@H](CN(C)S(=O)(=O)c2cccs2)OCCCC[C@H](C)Oc2ccc(NC(=O)NC3CCCCC3)cc2C1=O	none (no result: Myeloid diff MLP, N-glyco inh, Vif imaging, ABCB6 inh MLPCN)
COc1ccc(C(C)(O)c2nc(-c3ccc(F)cc3OC)cs2)cc1 (stereo unspecified)	none | Myeloid diff CP1 inactive | GFP autofluor inactive
C/C(=N\NS(=O)(=O)c1ccc(Cl)c([N+](=O)[O-])c1)c1cc2ccccc2o1	Vif imaging inconclusive
COc1ccc(/C=N/NC(=O)c2cccc(NC(C)=O)c2)c(OC)c1	none (no result: RAD54 inh)
Cc1onc(-c2c(Cl)cccc2Cl)c1C(=O)NCc1ccc(S(N)(=O)=O)cc1	none | Myeloid diff CP1 inactive | GFP autofluor inactive
O=C(CSc1nnnn1-c1ccccc1)NCC1(N2CCOCC2)CCCCC1	none | Myeloid diff CP1 inactive | GFP autofluor inactive
Cc1ccc(C(=O)OCC(=O)c2c[nH]c3ccccc23)cc1NC(=O)c1ccco1	none (no result: RAD54 inh) | Myeloid diff CP1 inactive | GFP autofluor inactive
COc1ccccc1-n1c(=S)sc2c(=O)n(Cc3ccco3)c(SC)nc21	none | Myeloid diff CP1 inactive | GFP autofluor inactive
CS(=O)(=O)n1nc(-c2ccc(Cl)cc2)nc1N	none (no result: RAD54 inh)
C[C@@H]1CCCCO[C@H](CN(C)C(=O)Nc2ccc(C(F)(F)F)cc2)[C@H](C)CN([C@H](C)CO)C(=O)c2cc(NS(=O)(=O)c3ccc(F)cc3)ccc2O1	none (no result: Myeloid diff MLP, N-glyco inh, Vif imaging, ABCB6 inh MLPCN)
CN(c1ccc(C(=O)NCc2ccc3c(c2)OCO3)cc1)S(=O)(=O)c1ccccc1	none (no result: RAD54 inh) | Myeloid diff CP1 inactive | GFP autofluor inactive
O=C(Nc1ccccc1N1CCCCC1)c1ccc([N+](=O)[O-])o1	none
O=C(C[C@H]1CC[C@@H](NS(=O)(=O)c2ccc(F)cc2)[C@H](CO)O1)NCc1ccncn1	none (no result: Myeloid diff MLP, N-glyco inh, Vif imaging, ABCB6 inh MLPCN)
O=C(CCc1nnc(Cc2c[nH]c3ccccc23)o1)NCC1CC12CCCCC2 (stereo unspecified)	none (no result: RAD54 inh) | Myeloid diff CP1 inactive | GFP autofluor inactive
COC(=O)c1ccccc1NC(=O)C1CC=CCC1C(=O)O (stereo unspecified)	none (no result: N-glyco inh, Vif imaging) | Myeloid diff CP1 inactive | GFP autofluor inactive
COc1ccc(O)c(-c2cc(-c3ccc(F)cc3)n[nH]2)c1	none
CCCN1C[C@@H](C)[C@@H](OC)CN(C)C(=O)c2cc(NC(=O)Nc3ccccc3F)ccc2OC[C@H]1C	none (no result: Myeloid diff MLP, N-glyco inh, Vif imaging, ABCB6 inh MLPCN)
CCN(CC)c1ccc(/C=C2\CCC(/C=C(\C#N)C(=O)Nc3ccccc3F)=C2N2CCOCC2)cc1	none | Myeloid diff CP1 inactive | GFP autofluor 5.5
Cc1cc(C(=O)NC2CCCc3c2cnn3-c2cccc(C)c2C)n(C)n1 (stereo unspecified)	Myeloid diff MLP active | Myeloid diff CP1 inactive | GFP autofluor inactive
O=C(Nc1ccccc1N1CCOCC1)c1cccc2c(Br)cccc12	Myeloid diff MLP active | Myeloid diff CP1 inactive | GFP autofluor inactive
COc1ccc(-c2cc(C(=O)NCc3ccc(Cl)cc3)no2)cc1OC	none (no result: Vif imaging)
Nc1c(N(CCC2=CCCCC2)C(=O)CCCOc2ccccc2)c(=O)[nH]c(=O)n1Cc1ccccc1	none
CC[n+]1c(C)cc(C)n1-c1ccccc1	none (no result: RAD54 inh) | Myeloid diff CP1 inactive | GFP autofluor inactive
CCc1ccccc1N(CC)C(=O)c1cn(C)c(=O)c2cc(OC)c(OC)cc12	none
CCOc1ccc(S(=O)(=O)Nc2cccc(C(=O)NCCCN3CCCC3=O)c2)cc1	none | Myeloid diff CP1 inactive | GFP autofluor inactive
Cn1c(N)c(C(=O)COC(=O)c2ccco2)c(=O)n(C)c1=O	Myeloid diff MLP active | Myeloid diff CP1 inactive | GFP autofluor inactive
CCCNC(=O)[C@@H]1[C@@H](CO)[C@@H]2Cn3c(cccc3=O)[C@H]1N2C(=O)NCCC	none (no result: Myeloid diff MLP, N-glyco inh, Vif imaging, ABCB6 inh MLPCN)
COc1cccc(C=Nc2cccc3c(=O)[nH][nH]c(=O)c23)c1O	Myeloid diff MLP active (no result: RAD54 inh) | Myeloid diff CP1 inactive | GFP autofluor inactive
Cc1cccc2cc(CN(Cc3cccs3)S(=O)(=O)c3ccc4c(c3)OCCO4)c(=O)[nH]c12	none (no result: RAD54 inh) | Myeloid diff CP1 inactive | GFP autofluor inactive
COc1ccccc1CNC(=O)C[C@@H]1C[C@@H]2c3cc(NC(=O)Nc4ccccc4F)ccc3O[C@@H]2[C@@H](CO)O1	none (no result: Myeloid diff MLP, N-glyco inh, Vif imaging, ABCB6 inh MLPCN)
N#C[C@H]1[C@@H](c2ccccc2)[C@H](CO)N1C(=O)CCN1CCCCC1	none (no result: Myeloid diff MLP, N-glyco inh, Vif imaging, ABCB6 inh MLPCN)
O=C(Nc1ccccc1N1CCOCC1)c1ccc([N+](=O)[O-])o1	none | Myeloid diff CP1 inactive | GFP autofluor inactive
COc1ccc(OC(=O)N(C)C[C@H]2OCc3cn(nn3)CCCC(=O)N([C@@H](C)CO)C[C@H]2C)cc1	none (no result: Myeloid diff MLP, N-glyco inh, Vif imaging, ABCB6 inh MLPCN)
Oc1[nH]c(=S)sc1C=C1N=c2ccccc2=N1	none (no result: Vif imaging)
Cc1ccc([C@H]2C[C@@H](O)[C@H](n3cc(COC(=O)c4ccccc4)nn3)CN2Cc2cccs2)cc1	none | Myeloid diff CP1 inactive | GFP autofluor inactive
COc1cccc(-c2cc(C(=O)NCc3ccc(Cl)cc3)no2)c1	none | Myeloid diff CP1 inactive | GFP autofluor inactive

Screens as filed in PubChem BioAssay.
